In the library only some 0.94% were active in any assay of this set; here they are far more common.
SKBR3 24h inh = SK-BR-3 proliferation inhibitors; SK-BR-3 viability, CellTiter-Glo ATP luminescence, 24 h; hits give low values; viability, % at 10 µM; 41,000 tested, 0.47% active; AID 847;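 active means viability at or below the median of all test compounds minus 3 SD, in both replicates if run twice, cut at about 45% in these data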;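 further: 100% = median untreated cell wells and 0% = median positive control drug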
MMP13 inh = MMP13 (human) collagenase inhibition; P45452; MMP-13 fTHP FRET cleavage, Mca fluorescence; inhibition, % at 4 µM; 65,000 tested, 0.07% active; AID 570;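 active means inhibition above the mean of compound-free control plate wells plus 3 SD, cut at about 14% in these data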;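 further: 0% = DMSO wells and 100% = wells with reference MMP-13 inhibitor after basal subtraction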
HER2 expr 66K = lowers expression of human Her2 kinase; SKBR-3 HER2 protein level, AlphaScreen, 18-24 h; hits give low values; HER2 level % of control, % at 10 µM; 65,000 tested, 0.69% active; AID 645;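 active means HER2 level under 5% of the carrier-only control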;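 further: 100% = DMSO carrier and 0% = 500 nM PU-H71 HSP90 inhibitor; lower value means stronger loss of Her2 protein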
* marks the source's active call; other numbers are inactive results; ? = inconclusive; nt = not tested or not shown.

SMILES	SKBR3 24h inh	MMP13 inh	HER2 expr 66K
COc1ccc2c(=O)c3c(=O)n(Cc4ccco4)c(C(C)C)nc3oc2c1	96	-7	83
Nc1nonc1-c1nc2ccccc2n1CC(=O)NC1CCCC1	nt	5	105
Cc1ccc(C2CC(=O)N3CN(c4ccc(Br)cc4)CSC3=C2C#N)o1 (stereo unspecified)	90	5	-19*
Cc1ccc(CNC(=O)CNS(=O)(=O)c2cccc3nsnc23)cc1	84	2	67
CC(=O)Nc1ccc(S(=O)(=O)N2CCN(c3nc(NC4CCCC4)c4ccccc4n3)CC2)cc1	41*	-58	-9.2*
CCOc1ccc(Nc2nc3c(c(=O)[nH]2)CCCC3)cc1	82	-36	118
COc1ccc(Nc2ccc3c(c2)=NC2(CCCCC2)[N+]=3[O-])cc1	3.2*	nt	-56*
CCOC(=O)CNC(=O)Cn1cnc2c(nnn2-c2cccc(Cl)c2)c1=O	nt	-4	122
CCc1c(C)sc(NC(=O)c2cc(-c3ccco3)on2)c1C#N	89	0	87
COc1ccc(NC(=O)COC(=O)c2cnccn2)cc1Cl	nt	-8	113
COc1ccccc1CC(=O)Nc1ccc(O)cc1C(=O)O	93	-17	95
CCOCCCNC(=O)C(NC(=O)c1ccc(=O)[nH]c1)c1ccccc1 (stereo unspecified)	nt	1	73
COC(C(=O)Nc1cccc(F)c1)c1ccccc1 (stereo unspecified)	nt	-3	73
CCOc1ccc(-c2nc(CSc3nncs3)cs2)cc1OC	97	-5	127
CCOP(=O)(c1ccc(N(C)C)cc1)C(O)c1c(Cl)cccc1Cl (stereo unspecified)	75	-4	-16*
CC(C)N1CCc2c(sc(NC(=O)c3ccc(S(=O)(=O)N4CCOCC4)cc3)c2C(N)=O)C1	nt	14*	97
Cc1cc(C)n(-c2nc3ccccc3c(=O)n2OCc2ccc(F)cc2)n1	40*	3	62
CCCN1Cc2cccc(C(=O)Nc3ccc(N4CCN(CC)CC4)cc3)c2C1=O	nt	-6	110
CCC1C(=O)N=C(SCC(=O)Nc2ccc(C(=O)OC)cc2)NC1=O (stereo unspecified)	44*	1	85
Cc1c(NC(=O)C(C)OC(=O)CC2Sc3ccccc3NC2=O)c(=O)n(-c2ccccc2)n1C (stereo unspecified)	nt	0	103
Cc1cccn2c(=O)c3cc(C(=O)N4CCc5ccccc5C4)n(C)c3nc12	71	-26	82
CCOC(=O)COc1ccc(S(=O)(=O)Nc2ccc3c(c2)OCO3)cc1	101	2	48
Cn1nnnc1Sc1ncnc2scc(-c3ccc(F)cc3)c12	nt	-3	-11*
COC(=O)C1=C(C)N(CC2CCCO2)C(=O)C1 (stereo unspecified)	nt	-4	91
Cc1cccc(Cn2cnc3c(nnn3Cc3ccc(Cl)cc3)c2=O)c1	nt	4	81
SMILES	SKBR3 24h inh	MMP13 inh	HER2 expr 66K
CCOC(=O)CS(=O)(=O)c1nc(-c2ccccc2)cc(C(F)(F)F)n1	?	-1	-27*
CC(C(=O)Oc1ccc2c(c1)OCO2)N1C(=O)c2ccccc2C1=O (stereo unspecified)	36*	0	103
COc1ccc(C(C(=O)OC(C)CN(C)C)c2ccccc2)cc1 (stereo unspecified)	nt	-18	123
O=c1c2ccccc2c(C=NC2CCS(=O)(=O)C2)c(O)n1-c1ccccc1 (stereo unspecified)	101	0	88
COCCn1c(Cc2ccccc2)nnc1SCC(=O)N(C)C	131	3	-19*
C=CCn1c(=O)/c(=C/c2cc(OC)c(OC)c(OC)c2)s/c1=C(/C#N)c1nc2ccccc2n1C	40*	7	80
COCCNC(=O)CN1C(=O)CSc2cc(S(=O)(=O)N3CCCCCC3)ccc21	nt	-7	101
Cc1c(NC(=O)C(C)Sc2nc3ccccc3c(=O)n2CCO)c(=O)n(-c2ccccc2)n1C (stereo unspecified)	nt	3	86
Cc1ccc(-c2nc3ccccc3[nH]2)cc1NC(=O)c1ccco1	nt	0	84
COc1ccc(CN=CC2=C(O)CNC2=O)cc1OC	92	5	89
CCn1c(SCC(=O)Nc2ccccc2OC)nnc1-c1cnccn1	83	-4	258
CCOc1cc2[nH]c(=S)n(CCCN3CCOCC3)c(=O)c2cc1OCC	nt	2	101
Cc1cc(C)n(-c2nc3ccccc3c(=O)n2OCC(=O)OCc2ccccc2)n1	139	-1	96
N#Cc1c(N2CCOCC2)nc(N2CCCCC2)c2c1CCN(C1CCCCC1)C2	90	3	75
CCOP(=O)(c1ccc(N(C)C)cc1)C(O)c1cc(OC)c(OC)c(OC)c1 (stereo unspecified)	81	2	103
Cc1c(C(=O)N2CCN(c3ccccc3)CC2)sc2ncnc(N3CCN(c4ccccc4)CC3)c12	nt	-10	93
CCc1nnc(NC(=O)c2cccc(C(=O)Nc3nnc(CC)s3)n2)s1	42*	1	30
Cc1coc(NC(=O)CSc2nc(-c3ccncc3)cc(C(F)(F)F)c2C#N)n1	nt	-3	54
Nc1ncc(Br)cc1S(=O)(=O)NCCC(=O)N1CCN(c2ncccn2)CC1	79	-7	87
CCCCOc1ccccc1C1NC(=O)NC(C)=C1C(=O)OCCOC (stereo unspecified)	137	2	148
CC(=O)/C(CN1CCCCC1)=N\O	84	0	91
COc1cc(NC(=O)c2ccco2)c(OC)cc1NC(=O)CSc1nnc(-c2cccs2)n1C	42*	0	60
CC1CCN(S(=O)(=O)c2ccc3c(c2)c(=O)c(C(=O)NC2CCCC2)cn3C)CC1	nt	-4	86
CCCn1c(NC(=O)c2ccccc2)nc2ccccc21	73	-2	88
O=C(CCCCCn1c(=S)[nH]c2cc3c(cc2c1=O)OCO3)N1CCN(C2CCCCC2)CC1	nt	4	-16*
SMILES	SKBR3 24h inh	MMP13 inh	HER2 expr 66K
CC(=O)Nc1cccc(NC(=O)c2c(-c3ccccc3Cl)noc2C)c1	nt	2	-19*
Cc1cc(NC(=O)CSc2nc3c(c(=O)n2-c2ccc(Br)cc2)SCC3)no1	40*	2	25
O=S(=O)(NC1CCCCCCC1)c1cccs1	104	0	109
c1ccc(-c2csc(N3CCN(c4ccccn4)CC3)n2)cc1	89	3	76
COCc1nnc(NC(=O)c2ccc(NC(=O)C(C)C)cc2)s1	96	15*	146
CS(=O)c1nc(-c2ccc(Br)cc2)cc(-c2ccccc2)c1C#N (stereo unspecified)	?	2	-22*
CCCCCCOC(=O)C(C#N)c1nc2ccccc2nc1N1CCN(C)CC1 (stereo unspecified)	4.9*	1	-4.8*
CCCOc1cccc(C2C(C(=O)c3ccc(C)o3)=C(O)C(=O)N2CCCN(C)C)c1 (stereo unspecified)	84	1	68
COC(=O)c1nc2n(n1)C(c1ccc(OC)c(OC)c1OC)C1=C(CCCC1=O)N2 (stereo unspecified)	90	0	82
Cc1c(C(=O)NCCc2ccccc2)oc2ccc(S(=O)(=O)N3CCOCC3)cc12	91	-1	186
Clc1ccc(Cn2ncc3c(N4CCOCC4)ncnc32)cc1	98	0	107

Bioassay records as filed in PubChem.
